High-throughput results: PubChem BioAssay, National Center for Advancing Translational Sciences (NCATS)
Pf growth 48h – Primary qHTS for delayed death inhibitors of the malarial parasite plastid, 48 hour incubation. P. falciparum luciferase growth in erythrocytes, 48 h. Potency, µM (titrated, usually from 28.7 µM), without a hit: at the top dose activity change, negative = inhibition, usual class: inhibitors. 310,000 tested, 5.9% active. AID 504832, 2011; note: potency is the fitted concentration of half-maximal effect; % is set by controls: 0 for no effect and ±100 for the full control effect
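Firefly luciferase activity from engineered P. falciparum reports growth; inhibitors lower the luminescent signal. Cultures contained 2% hematocrit erythrocytes at 0.1% final parasitemia.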
CHX counter – Cycloheximide Counterscreen for Small Molecule Inhibitors of Shiga Toxin | cell reporter, cycloheximide protein synthesis inhibition counterscreen | max response, % | 300,000 tested, 12% active | AID 2314, 2010; in the data active = max response mostly above about 13%, no sharp cut-off; inactive = mostly below about 14%; note: read at 38.3 µM for the half of the compounds with a filed dose; 0% is about no effect
LmPK inhibitor – qHTS Assay for Inhibitors of Leishmania Mexicana Pyruvate Kinase (LmPK); purified LmPK, Kinase-Glo ATP luminescence, 1 h; Q27686; 290,000 tested, 0.37% active; Potency, µM (doses to about 57.5 µM), for inactives: at the highest dose activity change, negative = inhibition, actives largely listed as inhibitors; note: potency is the fitted concentration of half-maximal effect; % is set by controls: 0 for no effect and ±100 for the full control effect
Target sequence (Q27686 whole entry, looked up): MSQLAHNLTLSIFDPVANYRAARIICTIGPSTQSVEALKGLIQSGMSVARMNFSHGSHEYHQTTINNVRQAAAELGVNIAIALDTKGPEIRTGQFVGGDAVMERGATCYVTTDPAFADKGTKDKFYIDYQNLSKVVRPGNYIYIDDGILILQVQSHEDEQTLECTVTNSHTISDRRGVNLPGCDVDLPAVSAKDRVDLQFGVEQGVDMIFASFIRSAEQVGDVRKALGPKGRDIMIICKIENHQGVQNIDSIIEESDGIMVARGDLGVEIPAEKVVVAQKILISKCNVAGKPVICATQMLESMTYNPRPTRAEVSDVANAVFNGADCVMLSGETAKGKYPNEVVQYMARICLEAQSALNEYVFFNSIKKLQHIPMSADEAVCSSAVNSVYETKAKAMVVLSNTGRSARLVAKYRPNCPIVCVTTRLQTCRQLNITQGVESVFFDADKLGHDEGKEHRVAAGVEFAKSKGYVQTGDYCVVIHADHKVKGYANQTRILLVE
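Purified LmPK (0.1 nM) with 0.5 mM PEP and 0.1 mM ADP in imidazole buffer pH 7.2 with MgCl2/KCl, 1 h at room temperature. ATP formed was read by luciferase luminescence and normalized to no-enzyme and uninhibited controls.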
Shiga toxin inh – A qHTS for Small Molecule Inhibitors of Shiga Toxin. Vero cells, Shiga toxin protein synthesis inhibition reporter. AID 2315, 2010. inhibition, % at 38.7 µM. 290,000 tested, 9.2% active; in the data active = inhibition mostly above about 28%, no sharp cut-off; inactive = mostly below about 43%; note: 0% is about no effect
Pf growth 96h – Primary qHTS for delayed death inhibitors of the malarial parasite plastid, 96 hour incubation; P. falciparum luciferase reporter growth, 96 h; Potency, µM (top dose mostly 28.7 µM), without a hit: top-dose activity change, negative = inhibition, most hits filed as inhibitors; 320,000 tested, 6.9% active; AID 504834, 2011; note: potency is the fitted concentration of half-maximal effect; % is set by controls: 0 for no effect and ±100 for the full control effect
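Delayed-death screen, second-generation endpoint: infected erythrocytes, 2% hematocrit, 0.05% parasitemia final; 96 hours at 37 C, 5% CO2; luciferase detection reagent; luminescence decrease equals reduced growth.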
LmPK confirm – Confirmation Assay for Inhibitors of Leishmania Mexicana Pyruvate Kinase (LmPK). shares compounds with LmPK inhibitor. purified LmPK, Kinase-Glo ATP luminescence, 1 h. Potency, µM (series often up to 57.5 µM), for inactives: at the top dose activity change, negative = inhibition, usual class: inhibitors. 150 tested, 40% active. AID 2559, 2010;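 active = compounds giving a full or partial concentration-response curve, as inhibitors or activators; inconclusive = weak, top-dose-only or unclear curve responses; inactive = no response at any tested dose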
Starred values were filed as active, the others as inactive; [ ] = remark or other dose. Hits are enriched below; roughly 22% of the tested compounds scored in any of these assays. Unless noted, calls come from the whole dose curve; as a rule, active = well fitted inhibition curve with a large enough effect; inconclusive = small, poorly fitted or top-dose-only effect, or another doubt; inactive = no such curve, though single readings can be large or run the other way.

What do the screens show for `CCOc1ccc2nc(SCC(=O)NC3CC3)sc2c1`?
Pf growth 48h: 21%; CHX counter: 15*; LmPK inhibitor: 2%; Shiga toxin inh: 20; Pf growth 96h: 61%

Results for COC(=O)c1ccc(NC(=O)CCCN2C(=O)NC(C)(C)C2=O)cc1 ?
Pf growth 48h: 5%; Pf growth 96h: -11%

What do the screens show for `Oc1ccc(-c2nc(=S)[nH][nH]2)cc1`?
Pf growth 48h: 30%; CHX counter: -1; LmPK inhibitor: 3%; Shiga toxin inh: 14; Pf growth 96h: 27%

What do the screens show for `Cc1nc2ccccc2cc1C(=O)O`?
CHX counter: 5; LmPK inhibitor: 5%; Shiga toxin inh: 21; Pf growth 96h: 11%

Results for CCOC(=O)[C@H](CCc1ccccc1)N[C@@H](C)C(=O)N1CCC[C@@H]1C(=O)O ?
Pf growth 48h: 0%; Pf growth 96h: 0%

What do the screens show for `CCc1nn(CCCC(=O)N2CCN(c3cccc(C)c3C)CC2)c(=O)c2cc3occc3n12`?
Pf growth 48h: 1%; CHX counter: -4; LmPK inhibitor: 6%; Shiga toxin inh: -2; Pf growth 96h: inconclusive

Results for COc1ccccc1C/C(N)=N/O ?
Pf growth 48h: 18%; CHX counter: 2; LmPK inhibitor: -3%; Shiga toxin inh: 30; Pf growth 96h: -10%

Results for Oc1ccc(O)c2c1C1c3ccccc3C2c2ccccc21 ?
Pf growth 48h: inconclusive; CHX counter: -1; LmPK inhibitor: 2.2µM*; Shiga toxin inh: -11; Pf growth 96h: 0%; LmPK confirm: -8%

Results for Cc1ccc(Cn2cccc(NC(=O)NC3CCCCC3)c2=O)cc1 ?
Pf growth 48h: 1%; CHX counter: -2; LmPK inhibitor: 5%; Shiga toxin inh: 30; Pf growth 96h: 86%; LmPK confirm: -1%

What do the screens show for `COc1cc(Cl)c(C)cc1NC(=O)COC(=O)c1cc[n+]([O-])cc1`?
Pf growth 48h: 87%; CHX counter: 7; LmPK inhibitor: 2.8µM*; Shiga toxin inh: -3; Pf growth 96h: 10%; LmPK confirm: 3%

Results for CCN1C(=O)N[C@@H](c2ccccc2)[C@@H](C(=O)OC)[C@H]1C ?
LmPK inhibitor: -2%[11.5 µM]

Results for O=C(O)COc1ccc(/C=N/NC(=O)C2CCCN2S(=O)(=O)c2ccc(Cl)cc2)cc1 (stereo not drawn) ?
CHX counter: -2; LmPK inhibitor: 3%; Shiga toxin inh: -17; Pf growth 96h: 0%

What do the screens show for `S=C(NCCCN1CCOCC1)N(Cc1ccccc1)Cc1ccccc1`?
Pf growth 48h: -3%; CHX counter: -3; LmPK inhibitor: 0%; Shiga toxin inh: -9; Pf growth 96h: 12%

How did CC1CCCCN1S(=O)(=O)Cc1ccccc1Cl (stereo not drawn) do in these assays?
Pf growth 48h: -11%; CHX counter: -1; LmPK inhibitor: 0%; Shiga toxin inh: -1; Pf growth 96h: 274%

Results for COc1ccc(N2C(=O)c3ccccc3C2O)cc1 (stereo not drawn) ?
Pf growth 48h: 46%; CHX counter: 20*; LmPK inhibitor: -7%; Pf growth 96h: 169%

How did CSc1ccccc1NC(=O)c1cc(C)on1 do in these assays?
CHX counter: 45; LmPK inhibitor: 0%; Shiga toxin inh: 99; Pf growth 96h: 67%

How did CC(=O)c1cccc(NC(=O)c2cc(-c3ccco3)on2)c1 do in these assays?
Pf growth 48h: 209%; CHX counter: 35*; LmPK inhibitor: -5%; Shiga toxin inh: 97*; Pf growth 96h: -24%
